For 25 sequences, binding signal results are on record in article PMC11006913.

Assay in all cases: PBM; 200 nM protein, PBS
What all share (conditions): dsDNA, one strand shown

For one assay, the target named is PITX2 (Homo sapiens, UniProt Q99697 72-157).
Assay [1] addresses T1, NKX2-6 (Homo sapiens, UniProt A6NCS4 118-204).
T1 sequence: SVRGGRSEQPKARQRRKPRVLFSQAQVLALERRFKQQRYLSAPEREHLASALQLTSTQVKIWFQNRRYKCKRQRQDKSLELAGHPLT

The target of assay [2] is VAX1 (Homo sapiens, UniProt Q5SQQ9 86-172).
VAX1 (Homo sapiens, UniProt Q5SQQ9 86-172), sequence (Q5SQQ9 86-172): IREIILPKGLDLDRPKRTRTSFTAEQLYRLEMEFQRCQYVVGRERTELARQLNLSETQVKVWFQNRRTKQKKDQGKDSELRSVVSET
Assay [3] addresses T2, NKX2-6 (Homo sapiens, UniProt A6NCS4 118-204, F151L).
T2 sequence: T1 sequence with F34L

The target of assay [4] is VAX1 (Homo sapiens, UniProt Q5SQQ9 86-172, T142I).
VAX1 (Homo sapiens, UniProt Q5SQQ9 86-172, T142I), sequence (Q5SQQ9 86-172 T142I): as the sequence (Q5SQQ9 86-172) above, with T57I counted along it
Assay [5] addresses PROP1 (Homo sapiens, UniProt O75360 56-141).
Assay [6] addresses PROP1 (Homo sapiens, UniProt O75360 56-141, R99H).
Assay [7] concerns the target PROP1 (Homo sapiens, UniProt O75360 56-141, F88S).
The target of assay [8] is T3, PAX4 (Homo sapiens, UniProt O43316 9-242, R200K).
T3 sequence: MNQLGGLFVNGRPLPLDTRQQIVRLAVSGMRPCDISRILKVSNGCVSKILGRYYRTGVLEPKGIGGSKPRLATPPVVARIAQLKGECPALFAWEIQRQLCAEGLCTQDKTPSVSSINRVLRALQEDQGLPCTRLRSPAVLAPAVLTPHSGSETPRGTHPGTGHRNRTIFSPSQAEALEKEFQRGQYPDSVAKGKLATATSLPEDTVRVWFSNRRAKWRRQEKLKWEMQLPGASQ

The target in assay [9] is T4, PAX4 (Homo sapiens, UniProt O43316 9-242).
T4 sequence: T3 sequence with K192R

Assay [10] concerns the target T5, PAX4 (Homo sapiens, UniProt O43316 9-242, R200Q).
T5 sequence: T3 sequence with K192Q

The target of assay [11] is T6, PAX4 (Homo sapiens, UniProt O43316 9-242, F177V).
T6 sequence: T3 sequence with F169V, K192R

The target of assay [12] is T7, PAX4 (Homo sapiens, UniProt O43316 9-242, F177Y).
T7 sequence: T3 sequence with F169Y, K192R

The target of assay [13] is T8, PAX4 (Homo sapiens, UniProt O43316 9-242, R227W).
T8 sequence: T3 sequence with K192R, R219W

Assay [14] concerns the target MSX2 (Homo sapiens, UniProt P35548 130-214, R199I).
In assay [15] the target is MSX2 (Homo sapiens, UniProt P35548 130-214).
MSX2 (Homo sapiens, UniProt P35548 130-214), sequence (P35548 130-214): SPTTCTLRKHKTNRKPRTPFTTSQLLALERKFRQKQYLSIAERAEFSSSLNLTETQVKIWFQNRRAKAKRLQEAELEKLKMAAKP
For assay [16], the target named is MSX2 (Homo sapiens, UniProt P35548 130-214, F161Y).
MSX2 (Homo sapiens, UniProt P35548 130-214, F161Y), sequence (P35548 130-214 F161Y): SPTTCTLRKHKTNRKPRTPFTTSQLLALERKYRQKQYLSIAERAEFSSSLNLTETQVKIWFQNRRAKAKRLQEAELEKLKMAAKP
The target in assay [17] is HOXD13 (Homo sapiens, UniProt P35453 263-343, T313R).
HOXD13 (Homo sapiens, UniProt P35453 263-343, T313R), sequence (P35453 263-343 T313R): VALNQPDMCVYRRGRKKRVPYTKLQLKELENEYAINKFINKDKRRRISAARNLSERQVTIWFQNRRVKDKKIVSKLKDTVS
Assay [18] deals with HOXD13 (Homo sapiens, UniProt P35453 263-343).
HOXD13 (Homo sapiens, UniProt P35453 263-343), sequence (P35453 263-343): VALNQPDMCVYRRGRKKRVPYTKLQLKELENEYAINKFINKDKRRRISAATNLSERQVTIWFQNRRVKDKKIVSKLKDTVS
The target in assay [19] is HOXD13 (Homo sapiens, UniProt P35453 263-343, T313A).
HOXD13 (Homo sapiens, UniProt P35453 263-343, T313A), sequence (P35453 263-343 T313A): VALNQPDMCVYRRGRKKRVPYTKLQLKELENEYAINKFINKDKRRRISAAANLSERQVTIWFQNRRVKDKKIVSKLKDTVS

Residue numbers refer to the chain shown, from its start.

PROP1 (Homo sapiens, UniProt O75360 56-141, R99H), sequence (O75360 56-141 R99H): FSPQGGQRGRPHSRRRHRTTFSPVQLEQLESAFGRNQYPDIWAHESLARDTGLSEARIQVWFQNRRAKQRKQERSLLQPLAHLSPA
MSX2 (Homo sapiens, UniProt P35548 130-214, R199I), sequence (P35548 130-214 R199I): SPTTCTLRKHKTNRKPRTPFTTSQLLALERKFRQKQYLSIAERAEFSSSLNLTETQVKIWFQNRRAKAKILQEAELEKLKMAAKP
PROP1 (Homo sapiens, UniProt O75360 56-141, F88S), sequence (O75360 56-141 F88S): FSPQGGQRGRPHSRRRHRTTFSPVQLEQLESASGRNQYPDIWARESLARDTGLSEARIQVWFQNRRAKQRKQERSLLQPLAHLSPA
PROP1 (Homo sapiens, UniProt O75360 56-141), sequence (O75360 56-141): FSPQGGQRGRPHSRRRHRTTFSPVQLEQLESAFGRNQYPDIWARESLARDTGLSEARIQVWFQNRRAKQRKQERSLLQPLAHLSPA

For CTTGGCGC, the binding signal with PITX2 was 7.94 upbm affinity estimate (log intensity, higher = more binding, comparable within an allelic series).

Turning to CCCAGCCG, the binding signal with PITX2 was 8.01 upbm affinity estimate (log intensity, higher = more binding, comparable within an allelic series).

With CGCTGCGC, the binding signal was 9.4 upbm affinity estimate (log intensity, higher = more binding, comparable within an allelic series) with NKX2-6 [1]; 7.4 upbm affinity estimate (log intensity, higher = more binding, comparable within an allelic series) with VAX1 [2]; 9.26 upbm affinity estimate (log intensity, higher = more binding, comparable within an allelic series) with NKX2-6 [3]; 7.38 upbm affinity estimate (log intensity, higher = more binding, comparable within an allelic series) with VAX1 [4].

Consider GTCCGGAC, for which the binding signal in the assay with PROP1 [5] is 6.74 upbm affinity estimate (log intensity, higher = more binding, comparable within an allelic series); with PROP1 [6], 6.64 upbm affinity estimate (log intensity, higher = more binding, comparable within an allelic series); with PROP1 [7], 6.7 upbm affinity estimate (log intensity, higher = more binding, comparable within an allelic series).

Consider CGGCCTGC, for which the binding signal with PITX2 is 7.72 upbm affinity estimate (log intensity, higher = more binding, comparable within an allelic series).

In the case of GGGGGCAA, the binding signal is 9.18 upbm affinity estimate (log intensity, higher = more binding, comparable within an allelic series) in the assay with PAX4 [8]; 9.24 upbm affinity estimate (log intensity, higher = more binding, comparable within an allelic series) in the assay with PAX4 [9]; 9.19 upbm affinity estimate (log intensity, higher = more binding, comparable within an allelic series) with PAX4 [10]; 9.04 upbm affinity estimate (log intensity, higher = more binding, comparable within an allelic series) with PAX4 [11]; 9.1 upbm affinity estimate (log intensity, higher = more binding, comparable within an allelic series) with PAX4 [12]; 9.17 upbm affinity estimate (log intensity, higher = more binding, comparable within an allelic series) with PAX4 [13].

With AGATATAC, the binding signal is 8.24 upbm affinity estimate (log intensity, higher = more binding, comparable within an allelic series) in the assay with VAX1 [2] and 8.22 upbm affinity estimate (log intensity, higher = more binding, comparable within an allelic series) with VAX1 [4].

As to GGGGGGAC, the binding signal was 6.32 upbm affinity estimate (log intensity, higher = more binding, comparable within an allelic series) with PROP1 [5]; 6.19 upbm affinity estimate (log intensity, higher = more binding, comparable within an allelic series) with PROP1 [6]; 6.83 upbm affinity estimate (log intensity, higher = more binding, comparable within an allelic series) with VAX1 [2]; 5.57 upbm affinity estimate (log intensity, higher = more binding, comparable within an allelic series) with PROP1 [7]; 7.14 upbm affinity estimate (log intensity, higher = more binding, comparable within an allelic series) with VAX1 [4].

For the sequence CAGGCCCG, the binding signal in the assay with MSX2 [14] was 9.39 upbm affinity estimate (log intensity, higher = more binding, comparable within an allelic series); in the assay with MSX2 [15], 9.3 upbm affinity estimate (log intensity, higher = more binding, comparable within an allelic series); with MSX2 [16], 9.36 upbm affinity estimate (log intensity, higher = more binding, comparable within an allelic series).

With CCCCGGGG, the binding signal is 9.57 upbm affinity estimate (log intensity, higher = more binding, comparable within an allelic series) with NKX2-6 [1] and 9.2 upbm affinity estimate (log intensity, higher = more binding, comparable within an allelic series) with NKX2-6 [3].

In the case of CCACCCGC, the binding signal was 9.63 upbm affinity estimate (log intensity, higher = more binding, comparable within an allelic series) in the assay with MSX2 [14]; 9.57 upbm affinity estimate (log intensity, higher = more binding, comparable within an allelic series) in the assay with MSX2 [15]; 9.69 upbm affinity estimate (log intensity, higher = more binding, comparable within an allelic series) with MSX2 [16].

For CGCGTGGC, the binding signal is 9.55 upbm affinity estimate (log intensity, higher = more binding, comparable within an allelic series) in the assay with MSX2 [14]; 9.66 upbm affinity estimate (log intensity, higher = more binding, comparable within an allelic series) in the assay with MSX2 [15]; 9.65 upbm affinity estimate (log intensity, higher = more binding, comparable within an allelic series) with MSX2 [16].

CTCCGCCC: the binding signal with PAX4 [8] is 9.45 upbm affinity estimate (log intensity, higher = more binding, comparable within an allelic series); with PAX4 [9], 9.46 upbm affinity estimate (log intensity, higher = more binding, comparable within an allelic series); with PAX4 [10], 9.44 upbm affinity estimate (log intensity, higher = more binding, comparable within an allelic series); with PAX4 [11], 9.16 upbm affinity estimate (log intensity, higher = more binding, comparable within an allelic series); in the assay with PAX4 [12] it was 9.22 upbm affinity estimate (log intensity, higher = more binding, comparable within an allelic series); in the assay with PAX4 [13], 9.35 upbm affinity estimate (log intensity, higher = more binding, comparable within an allelic series).

Turning to CGGGCCGC, the binding signal in the assay with HOXD13 [17] was 9.48 upbm affinity estimate (log intensity, higher = more binding, comparable within an allelic series); in the assay with HOXD13 [18], 9.34 upbm affinity estimate (log intensity, higher = more binding, comparable within an allelic series); with HOXD13 [19], 9.63 upbm affinity estimate (log intensity, higher = more binding, comparable within an allelic series).

CAGCGCCG: the binding signal with PAX4 [8] was 9.2 upbm affinity estimate (log intensity, higher = more binding, comparable within an allelic series); with PAX4 [9] it was 9.2 upbm affinity estimate (log intensity, higher = more binding, comparable within an allelic series); in the assay with PAX4 [10], 9.26 upbm affinity estimate (log intensity, higher = more binding, comparable within an allelic series); with PAX4 [11], 9.19 upbm affinity estimate (log intensity, higher = more binding, comparable within an allelic series); with PAX4 [12], 9.21 upbm affinity estimate (log intensity, higher = more binding, comparable within an allelic series); with PAX4 [13] it was 9.19 upbm affinity estimate (log intensity, higher = more binding, comparable within an allelic series).

As for CGGCCACC, the binding signal with HOXD13 [17] was 9.38 upbm affinity estimate (log intensity, higher = more binding, comparable within an allelic series); in the assay with HOXD13 [18], 9.42 upbm affinity estimate (log intensity, higher = more binding, comparable within an allelic series); with HOXD13 [19], 9.39 upbm affinity estimate (log intensity, higher = more binding, comparable within an allelic series).

On to CCCCAGCG, for which the binding signal with MSX2 [14] was 9.51 upbm affinity estimate (log intensity, higher = more binding, comparable within an allelic series); with MSX2 [15], 9.6 upbm affinity estimate (log intensity, higher = more binding, comparable within an allelic series); with MSX2 [16], 9.52 upbm affinity estimate (log intensity, higher = more binding, comparable within an allelic series).

In the case of GCAGTGGC, the binding signal with VAX1 [2] is 7.24 upbm affinity estimate (log intensity, higher = more binding, comparable within an allelic series); with VAX1 [4], 7.19 upbm affinity estimate (log intensity, higher = more binding, comparable within an allelic series).

For the sequence AGCTCCGC, the binding signal with NKX2-6 [1] was 9.07 upbm affinity estimate (log intensity, higher = more binding, comparable within an allelic series); in the assay with NKX2-6 [3], 9.27 upbm affinity estimate (log intensity, higher = more binding, comparable within an allelic series).

Take AGCGGCGC: the binding signal is 9.52 upbm affinity estimate (log intensity, higher = more binding, comparable within an allelic series) in the assay with HOXD13 [17]; 9.67 upbm affinity estimate (log intensity, higher = more binding, comparable within an allelic series) with HOXD13 [18]; 9.61 upbm affinity estimate (log intensity, higher = more binding, comparable within an allelic series) with HOXD13 [19].

Consider CGCAGCGC, for which the binding signal in the assay with PROP1 [5] is 6.83 upbm affinity estimate (log intensity, higher = more binding, comparable within an allelic series); in the assay with PROP1 [6] it was 6.82 upbm affinity estimate (log intensity, higher = more binding, comparable within an allelic series); with PROP1 [7] it was 6.74 upbm affinity estimate (log intensity, higher = more binding, comparable within an allelic series).

As to GCCAGTCC, the binding signal with HOXD13 [17] was 9.53 upbm affinity estimate (log intensity, higher = more binding, comparable within an allelic series); with HOXD13 [18], 9.55 upbm affinity estimate (log intensity, higher = more binding, comparable within an allelic series); with HOXD13 [19], 9.63 upbm affinity estimate (log intensity, higher = more binding, comparable within an allelic series).

In the case of CCGCCAGC, the binding signal with NKX2-6 [1] was 8.92 upbm affinity estimate (log intensity, higher = more binding, comparable within an allelic series); in the assay with NKX2-6 [3] it was 9.24 upbm affinity estimate (log intensity, higher = more binding, comparable within an allelic series).

As to AGGGCCCG, the binding signal is 6.78 upbm affinity estimate (log intensity, higher = more binding, comparable within an allelic series) in the assay with VAX1 [2] and 7.02 upbm affinity estimate (log intensity, higher = more binding, comparable within an allelic series) with VAX1 [4].

Consider GCGCTGCC, for which, in the assay with PITX2, the binding signal was 8 upbm affinity estimate (log intensity, higher = more binding, comparable within an allelic series).
